From the supplement of paper PMC10646978
± gives the standard deviation.

Experiments:
Conditions in all cases: modulator concentration 10 µM
[1] = system: RAW-Dual (murine macrophage reporter line); experiment: NF-kB reporter (SEAP) activity fold change vs agonist alone; higher = enhanced NF-kB activity
Summary of the method: (§1)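 RAW-Dual murine macrophage reporter cells were seeded at 50 000 per well in 384-well plates and pre-incubated 1 hour at 37 °C with compound pin-transferred to 10 μM final. After 1 hour, a PRR agonist was added and cells incubated overnight. Supernatant NF-κB (SEAP, QUANTI-Blue, 620 nm absorbance) and IRF (Lucia luciferase, QUANTI-Luc, luminescence) signals were divided by the mean agonist-only control on the same plate to give fold change. Two replicate plates were averaged, with errors by propagation.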

[2] = system: RAW-Dual (murine macrophage reporter line); experiment: IRF reporter (Lucia luciferase) activity fold change vs agonist alone; higher = enhanced IRF activity
Summary of the method: as §1

[3] = system: RAW-Dual (murine macrophage reporter line); experiment: viability score (confluency relative to resting cells, overnight) (fraction); higher = more viable, active = viable (0.7 or more)
Summary of the method: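 Compound was added at a final 10 μM to RAW-Dual macrophages in 384-well plates and left overnight. Confluency was imaged with IncuCyte, and two masks were generated in IncuCyte software over all imaged wells. Each viability score is confluency relative to resting cells, and a compound met the cutoff only when both masks were above 70% of resting cells.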

[4] = agonist: CpG ODN 1826 0.5 ug/mL

Structure (SMILES) | NF-kB reporter [1, 4] | NF-kB reporter ([1]; agonist: LPS 0.1 ug/mL) | NF-kB reporter ([1]; agonist: MPLA […]) | IRF reporter ([2]; agonist: 3'3'-cGAMP 10 ug/mL) | IRF reporter ([2]; agonist: LPS 0.1 ug/mL) | IRF reporter ([2]; agonist: MPLA […]) | viability score [3]
COC(=O)C1=C(C)NC(C)=C(C(=O)O[C@@H]2CCCN(Cc3ccccc3)C2)[C@@H]1c1cccc([N+](=O)[O-])c1 [Prestw-1766] | 0.317 ± 0.025 | 0.731 ± 0.069 | 0.717 ± 0.071 | 0.412 ± 0.043 | 1.1 ± 0.14 | 0.886 ± 0.21 | 1.07 (active)
CN(C)CCCOc1nn(Cc2ccccc2)c2ccccc12.Cl | 0.704 ± 0.032 | 0.913 ± 0.073 | 0.803 ± 0.045 | 0.892 ± 0.043 | 1.14 ± 0.27 | 1.22 ± 0.43 | 1 (active)
Nc1ncn([C@@H]2O[C@H](CO)[C@@H](O)[C@H]2O)c(=O)n1 | 1.55 ± 0.066 | 0.569 ± 0.045 | 1.99 ± 0.16 | 0.549 ± 0.035 | 0.433 ± 0.049 | 0.502 ± 0.1 | 0.745 (active)
CN(C)c1nc(CNS(C)(=O)=O)nc(N2CCOCC2)n1 | 0.908 ± 0.047 | 0.916 ± 0.091 | 1.02 ± 0.071 | 1.08 ± 0.049 | 1.07 ± 0.18 | 1.14 ± 0.38 | 1.02 (active)
Cc1ccc(S(=O)(=O)n2c(C)nc3ccccc32)cc1 | 1.13 ± 0.22 | 1 ± 0.18 | 0.897 ± 0.089 | 0.969 ± 0.025 | 1.2 ± 0.13 | 1.27 ± 0.13 | 0.959 (active)
O=C(CCCCCl)NN1c2ccccc2CCc2ccccc21 | 1.18 ± 0.19 | 0.984 ± 0.11 | 1.09 ± 0.084 | 0.835 ± 0.022 | 1.18 ± 0.14 | 1.25 ± 0.29 | 1.01 (active)
O=C(Nc1cc(N2CCN(Cc3ccccc3)CC2)ncn1)c1ccc2ccccc2n1 | 0.528 ± 0.04 | 0.984 ± 0.077 | 0.846 ± 0.036 | 0.94 ± 0.049 | 1.07 ± 0.067 | 1.24 ± 0.23 | 1.01 (active)
O=C(O)CCCNc1c(C(=O)Nc2ccc(Cl)cc2)cc([N+](=O)[O-])cc1[N+](=O)[O-] | 0.817 ± 0.065 | 0.813 ± 0.057 | 0.942 ± 0.049 | 0.629 ± 0.022 | 1.11 ± 0.12 | 1.42 ± 0.24 | 0.511 (inactive)
C=CCN1CCCC1CNC(=O)c1cc2nn[nH]c2cc1OC.Cl (configuration not stated) | 0.987 ± 0.2 | 1.05 ± 0.16 | 0.962 ± 0.14 | 0.917 ± 0.045 | 1.3 ± 0.31 | 0.93 ± 0.07 | 0.999 (active)
Cc1cc(CNC(=O)CCc2ccc(S(C)(=O)=O)cc2)c(C)o1 | 1.24 ± 0.44 | 1.03 ± 0.084 | 1.04 ± 0.066 | 0.928 ± 0.046 | 0.97 ± 0.18 | 1 ± 0.11 | 0.999 (active)
CNCC[C@H](Oc1cccc2ccccc12)c1cccs1.Cl | 0.377 ± 0.037 | 0.925 ± 0.1 | 1.29 ± 0.069 | 1.41 ± 0.1 | 1.16 ± 0.18 | 1.24 ± 0.31 | 0.323 (inactive)
CCOC(=O)C1=C(C)NC(=Cc2ccccc2[N+](=O)[O-])C1=O | 1.66 ± 0.13 | 0.864 ± 0.2 | 0.872 ± 0.13 | 0.275 ± 0.024 | 0.0881 ± 0.019 | 0.064 ± 0.016 | 0.755 (active)
CC(C)(C)c1cc(C(=O)NN=Cc2ccc([N+](=O)[O-])cc2)[nH]n1 | 0.924 ± 0.12 | 0.953 ± 0.083 | 0.893 ± 0.09 | 0.858 ± 0.061 | 1.2 ± 0.11 | 1.02 ± 0.072 | 1.01 (active)
Cc1cc(Nc2cc(N3CCN(C)CC3)nc(Sc3ccc(NC(=O)C4CC4)cc3)n2)n[nH]1 | 0.0769 ± 0.0068 | 0.142 ± 0.0072 | 0.23 ± 0.021 | 0.136 ± 0.011 | 0.537 ± 0.041 | 0.451 ± 0.06 | 0.91 (active)
O=S1(=O)CCC(NCc2ccccc2C(F)(F)F)C1 (configuration not stated) | 0.997 ± 0.095 | 1.13 ± 0.11 | 0.978 ± 0.08 | 1.02 ± 0.071 | 1.03 ± 0.092 | 1.04 ± 0.32 | 1 (active)
COc1ccc(C2Nc3ccc(C(=O)c4ccccc4)cc3NC3=C2C(=O)CCC3)c(OC)c1 (configuration not stated) | 0.77 ± 0.06 | 0.844 ± 0.04 | 1.08 ± 0.095 | 0.933 ± 0.047 | 1.41 ± 0.11 | 1.58 ± 0.17 | 1.01 (active)
CC(=O)Nc1ccc(CC(=O)N2C3C=CCC2CC3)cc1 (configuration not stated) | 1.32 ± 0.32 | 1.06 ± 0.059 | 1.04 ± 0.14 | 1.01 ± 0.034 | 1.23 ± 0.14 | 1.14 ± 0.19 | 0.954 (active)
CCSc1nnc(NC(=O)Cc2ccc([N+](=O)[O-])cc2)s1 | 1.04 ± 0.21 | 1.02 ± 0.085 | 0.96 ± 0.097 | 0.926 ± 0.026 | 1 ± 0.096 | 1.07 ± 0.12 | 1 (active)
COc1ccc(Cl)cc1C(=O)NCCc1ccc(S(=O)(=O)NC(=O)NC2CCCCC2)cc1 | 0.75 ± 0.067 | 0.932 ± 0.056 | 0.987 ± 0.09 | 1.06 ± 0.052 | 1.36 ± 0.099 | 1.44 ± 0.15 | 1 (active)
N[C@@H](CC(=O)N1CCn2c(nnc2C(F)(F)F)C1)Cc1cc(F)c(F)cc1F | 0.793 ± 0.19 | 0.989 ± 0.063 | 0.905 ± 0.058 | 0.908 ± 0.044 | 1.05 ± 0.12 | 1.1 ± 0.16 | 0.998 (active)
COc1cc2c(cc1OC)C(=O)C(CC1CCN(Cc3ccccc3)CC1)C2.Cl (configuration not stated) | 0.127 ± 0.011 | 0.947 ± 0.072 | 1.46 ± 0.14 | 0.791 ± 0.067 | 1.15 ± 0.25 | 1.29 ± 0.22 | 0.959 (active)
O=[N+]([O-])c1cc(C(O)(C(F)(F)F)C(F)(F)F)cc([N+](=O)[O-])c1Cl | 1.07 ± 0.085 | 1.03 ± 0.072 | 0.972 ± 0.091 | 0.706 ± 0.029 | 1.22 ± 0.17 | 0.97 ± 0.085 | 0.996 (active)
CCN(CC)c1ccc(C=NNC(=O)c2ccccc2)c(O)c1 | 2.34 ± 0.38 | 2.11 ± 0.16 | 4.3 ± 0.34 | 0.0729 ± 0.013 | 2.18 ± 0.29 | 2.36 ± 0.42 | 0.814 (active)
CCc1ccc(OCCSc2nc3ccccc3n2CCO)cc1 | 0.776 ± 0.075 | 1.08 ± 0.07 | 0.927 ± 0.073 | 0.986 ± 0.03 | 1.33 ± 0.15 | 1.13 ± 0.09 | 1.01 (active)
N#CC[C@@H](C1CCCC1)n1cc(-c2ncnc3[nH]ccc23)cn1 | 1.95 ± 0.28 | 0.915 ± 0.29 | 0.914 ± 0.051 | 0.164 ± 0.0051 | 0.359 ± 0.081 | 0.595 ± 0.067 | 0.999 (active)
COc1ccc(C=C(NC(=O)c2cc(OC)c(OC)c(OC)c2)C(=O)NC(C(=O)O)C(C)C)c(OC)c1 (configuration not stated) | 1.01 ± 0.091 | 0.985 ± 0.055 | 0.934 ± 0.11 | 0.908 ± 0.031 | 1.23 ± 0.18 | 1.04 ± 0.29 | 1.02 (active)
